Screening results (PubChem BioAssay)
VACV mCherry inh: vaccinia inhibition (mCherry reporter). Vaccinia virus mCherry reporter infection, fluorescence. Potency, µM (doses to about 36.5 µM), actives largely listed as inhibitors. hit rate 0.63% among 310,000. AID 720579; calls by dose curve; tested in A549 cells; further: nearly all actives have a fitted effect of over 35% in size
VACV Venus inh: vaccinia inhibition (Venus reporter). hit rate 0.46% among 330,000. Potency, µM (highest dose often 36.5 µM), most hits filed as inhibitors. AID 720580. Vaccinia virus Venus reporter expression, fluorescence; calls by dose curve; tested in A549 cells; further: nearly all actives have a fitted effect of over 30% in size
LmPK inhibitor: blocks Leishmania mexicana pyruvate kinase activity; Q27686; purified LmPK, Kinase-Glo ATP luminescence, 1 h; Potency, µM (doses to about 57.5 µM), hits mostly inhibitors; hit rate 0.37% among 290,000; AID 1721
Target sequence (Q27686 whole entry, looked up): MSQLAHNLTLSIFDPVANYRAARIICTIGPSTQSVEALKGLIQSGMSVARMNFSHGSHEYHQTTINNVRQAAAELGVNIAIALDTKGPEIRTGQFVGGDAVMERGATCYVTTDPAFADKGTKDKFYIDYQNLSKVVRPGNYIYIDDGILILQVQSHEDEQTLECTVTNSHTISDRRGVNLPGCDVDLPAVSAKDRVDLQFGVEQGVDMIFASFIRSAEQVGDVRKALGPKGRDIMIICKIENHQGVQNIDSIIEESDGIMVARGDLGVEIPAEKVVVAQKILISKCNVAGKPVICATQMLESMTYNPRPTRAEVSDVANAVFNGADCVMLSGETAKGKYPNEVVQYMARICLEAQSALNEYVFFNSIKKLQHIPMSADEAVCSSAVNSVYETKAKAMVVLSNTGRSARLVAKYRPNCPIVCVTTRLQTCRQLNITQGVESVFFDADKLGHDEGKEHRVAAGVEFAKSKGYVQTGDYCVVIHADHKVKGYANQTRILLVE
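qHTS format; LmPK 0.1 nM; substrates PEP 0.5 mM and ADP 0.1 mM. One-hour room-temperature incubation, then coupled luciferase luminescence; 0.5 nM enzyme wells mark activation.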
HCMV inh: human cytomegalovirus inhibition | activity change, negative = inhibition, % at 57.5 µM | hit rate 4.5% among 410,000 | HFF cells, HCMV-luciferase reporter, 72 h; stronger effect = lower value; in the data active means activity change below about -60%; inconclusive means no clear call, values can overlap the other calls; inactive means above about -39%
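Screen run at 2 compound doses on HFFs infected with reporter HCMV, MOI 1 PFU/cell. Luciferase activity from cell lysates at 72 h post infection gave inhibition relative to buffer-only and Salinomycin wells.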
Tb PYK inh: blocks Trypanosoma brucei pyruvate kinase; hit rate 0.12% among 410,000; Q57TT1; TbPYK enzyme, Kinase-Glo Plus ATP luminescence, 45 min; Potency, µM (series often up to 76.8 µM), usual class: inhibitors; AID 624173; further: nearly all actives have a fitted effect of over 50% in size
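Screened from lowest to highest concentration, compounds were pinned into TbPYK/substrate mixtures, and ADP (130 uM final) was added. Plates sat at room temperature for 45 min prior to Kinase-Glo Plus detection by luminescence.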
Large screens that a line does not name were inactive. In the library only some 5% were active in any assay of this set; here they are far more common. Unless noted, the call rests on the fitted dose curve; in most records, active means well fitted curve in the direction sought with a large enough effect; inconclusive means small, poorly fitted or top-dose-only effect, or another doubt; inactive means no such curve, though single readings can be large; an effect the other way counts as inactive or inconclusive.

CN(C)c1ncc(C2=C(Cl)C(=O)C(N3CCCC3)=C(Cl)C2=O)s1	HCMV inh -63.7, Tb PYK inh inconclusive (no result: VACV mCherry inh, VACV Venus inh, LmPK inhibitor)
Cc1cccc(N2CCN(C(=O)c3ccc(CS(=O)(=O)c4ccccc4C)o3)CC2C)c1 (stereo not given)	HCMV inh -66.8 (no result: VACV mCherry inh, VACV Venus inh, Tb PYK inh)
COC(=O)c1c(C)oc2ccc(N(C(=O)c3ccncc3)S(=O)(=O)c3c(C)cc(C)cc3C)cc12	HCMV inh inconclusive (no result: LmPK inhibitor)
COc1ccc(-c2oc3ccc(N4CCOCC4)cc3c2C#CC2(O)CCCCC2)cc1	VACV mCherry inh inconclusive (no result: LmPK inhibitor)
CCCSc1nsc(NC(=O)CCC)n1	HCMV inh -103.5
Fc1ccc(COc2cccc(CNCc3ccncc3)c2)cc1	HCMV inh -71
S=c1[nH]nc(C2CCCCC2)n1/N=C/c1cccc(Br)c1	none
COC(=O)c1c(C)oc2ccc(N(C(=O)c3ccncc3)S(=O)(=O)c3ccc(C)cc3)cc12	VACV mCherry inh 10µM, VACV Venus inh inconclusive (no result: HCMV inh)
CC(C)(C)C(=O)Nc1ccccc1C(=O)Nc1cc(Cl)ccc1Cl	none (no result: VACV mCherry inh, VACV Venus inh)
CCc1ccc(NS(=O)(=O)c2ccc3oc(=O)ccc3c2)cc1	HCMV inh -65.9
Cn1nnnc1SCC1=C(C(=O)O)N2C(=O)C(NC(=O)C(OC=O)c3ccccc3)C2SC1 (stereo not given)	none (no result: LmPK inhibitor, HCMV inh, Tb PYK inh)
CCC1Cc2[nH]c(=S)[nH]c(=O)c2C(c2ccc(Cl)cc2)O1 (stereo not given)	none (no result: LmPK inhibitor)
Cc1cccc(N2CCN(C(=O)c3ccc(N4CCCC4=O)cc3)CC2C)c1 (stereo not given)	VACV mCherry inh inconclusive
N#C/C(=C\c1ccc(N2CCOCC2)o1)c1ccccc1	none
CCCOc1ccc(Br)cc1CSC(=N)N	HCMV inh -95.4 (no result: VACV mCherry inh, VACV Venus inh)
COc1ccc(Oc2ncc3ncc(=O)n(CCc4ccccc4)c3n2)cc1	none (no result: VACV mCherry inh, VACV Venus inh, LmPK inhibitor, HCMV inh)
Nc1nc2ccccc2n1C(=O)c1ccccc1	LmPK inhibitor 6.31µM, Tb PYK inh inconclusive (no result: VACV mCherry inh, VACV Venus inh)
CCN(CC)C(=O)C1CCN(S(=O)(=O)c2c(C)noc2/C=C/c2cccc(C)c2)CC1	none (no result: VACV mCherry inh, VACV Venus inh)
Cc1cc(C)n(-c2nc3ccccc3nc2N2CCC(C)CC2)n1	none (no result: VACV mCherry inh, VACV Venus inh)
CCC(=O)N1CCc2cc(Br)cc(S(=O)(=O)CCC(=O)NCCOC)c21	HCMV inh -84.0 (no result: VACV mCherry inh, VACV Venus inh)
COc1cccc(C2/C(=C(/O)c3ccc4c(c3)OCO4)C(=O)C(=O)N2CCN2CCOCC2)c1 (stereo not given)	HCMV inh -61.8 (no result: VACV mCherry inh, VACV Venus inh)
O=C(COc1ccccc1Cl)Nc1nc2c(s1)CCCC2	none (no result: LmPK inhibitor)
N#Cc1ccc(-c2cccs2)nc1SCC(=O)Nc1cccc(C(F)(F)F)c1	none (no result: LmPK inhibitor)
CCC(C(=O)NCC1CCCO1)N(C(=O)CNS(=O)(=O)c1ccccc1)c1ccc(F)cc1 (stereo not given)	none
Cc1cc(OCC(=O)N(C)Cc2ccccc2)cc(C)c1Cl	none
COc1cc(CCC(=O)OCC(=O)N(CC(C)C)C2CCS(=O)(=O)C2)cc(OC)c1OC (stereo not given)	none (no result: LmPK inhibitor)
CC(C)N(C(=O)[C@H]1C[C@H](CC(=O)NCCc2ccccn2)C(=O)N2CCc3c([nH]c4cc(-c5ccco5)ccc34)[C@]12C)C(C)C	VACV Venus inh inconclusive (no result: LmPK inhibitor)
O=C(Nc1ccc(F)cc1)c1cc2cc(Cl)ccc2[nH]1	none
O=C(C1=NNCC1c1ccccc1)C1CO1 (stereo not given)	HCMV inh -69 (no result: VACV mCherry inh, VACV Venus inh)
O=C(NC(=O)c1ccc(F)cc1)Nc1nc(-c2cccs2)cc(C(F)(F)F)n1	none
CCN1/C(=C/c2cccc[n+]2C)Sc2ccc(OC)cc21	VACV Venus inh inconclusive, HCMV inh -94
N#CCCN1CCNCC1	none (no result: VACV mCherry inh)
O=c1c(N2CCOCC2)nsn1Cc1ccccc1	VACV mCherry inh 12.6µM, VACV Venus inh inconclusive
COc1cc(-c2cc(NC=O)c3ncc(-c4ccc(C(C)=O)cc4)n3c2)ccc1O	VACV mCherry inh 10µM, VACV Venus inh 11.2µM (no result: LmPK inhibitor)
NNc1ccc(Cc2ccc(Cl)cc2Cl)nn1	HCMV inh -69.8
Cc1ccc(C(=O)OCC(=O)Nc2cc(S(C)(=O)=O)ccc2Cl)cc1S(=O)(=O)N1CCCCC1	none
O[C@@H]1[C@@H](O)C=C2CCN3Cc4cc5c(cc4[C@H]1C23)OCO5 (stereo not given in full)	VACV mCherry inh inconclusive, VACV Venus inh 3.98µM, HCMV inh -97.6 (no result: LmPK inhibitor)
CC(C)OC(=O)C1=C2SCC(=O)N2C(N)=C(C#N)C1	none
CC(C)C1C(=O)N(Cc2cn(CCC3OCCO3)nn2)CCS(=O)(=O)N1Cc1ccc(-c2ccc(Cl)c(Cl)c2)cc1 (stereo not given)	VACV Venus inh inconclusive (no result: LmPK inhibitor)
COc1cccc(-c2nn(-c3ccccc3)cc2C(=O)NCC(=O)O)c1	none
O=C(NCc1cccn1Cc1ccccc1)Nc1ccc(Br)cc1F	HCMV inh -83.3 (no result: LmPK inhibitor)
COc1cccc(C(=O)/C=C/Nc2cc(C)ccc2O)c1	HCMV inh -79 (no result: VACV mCherry inh, VACV Venus inh)
COc1ccc(-c2cc(C3CCN(CC(O)C(F)(F)F)CC3)[nH]n2)cc1 (stereo not given)	none (no result: VACV mCherry inh, VACV Venus inh)
Nc1[nH]c(C(=O)c2ccccc2)c(-c2cccc(C(F)(F)F)c2)c1C(=O)NCCc1c[nH]c2ccccc12	HCMV inh -72.3 (no result: VACV mCherry inh, VACV Venus inh, LmPK inhibitor, Tb PYK inh)
Cc1ccc(O)c(NC(=O)c2noc3c2CCc2ccccc2-3)c1	VACV mCherry inh inconclusive
O=C(CCl)N(Cc1ccccc1)c1ccccc1	HCMV inh -98.0 (no result: VACV mCherry inh, VACV Venus inh)
COc1ccccc1CC(=O)Nc1ccc(-c2noc(COc3ccc(Cl)c(C)c3)n2)cc1	HCMV inh -67.0 (no result: VACV mCherry inh, VACV Venus inh)
COc1ccc(Nc2sc(C(=O)c3ccc(Cl)cc3)c(N)c2C(=O)Nc2ccccc2OC)cc1	HCMV inh inconclusive (no result: VACV mCherry inh, VACV Venus inh)
CCC1(c2ccccc2)NC(=O)N(CC(=O)Nc2cc(S(=O)(=O)N3CCCCC3)ccc2OC(C)C)C1=O (stereo not given)	none (no result: LmPK inhibitor)
CCN(CC)CC#CC(OC)(c1ccccc1)c1ccccc1	HCMV inh -63
Cn1c(/C=C/c2ccc(Cl)cc2Cl)c([N+](=O)[O-])c(=O)n(C)c1=O	HCMV inh -98.0 (no result: VACV mCherry inh, VACV Venus inh)
COc1ccc(C(=O)c2c(N)sc3c2CCN(C(=O)OC(C)(C)C)C3)cc1	VACV mCherry inh inconclusive, HCMV inh -84
COc1ccc2c(Cl)c(-c3nnc(SCC(=O)c4ccccc4)n3C)sc2c1	VACV Venus inh inconclusive
c1cc2cc(CNc3nc(NCC4CC4)nc4ccsc34)ccc2o1	VACV mCherry inh inconclusive, HCMV inh -74.4 (no result: LmPK inhibitor)
Cc1cc(OC(C)C(=O)Nc2cccc(-c3nc4ccccc4o3)c2)cc(C)c1Cl (stereo not given)	none (no result: LmPK inhibitor)
N#C/C(=C\c1ccccc1)C(=O)N1CCN(c2ccccc2F)CC1	VACV mCherry inh inconclusive
COc1ccc(/C=C/c2nc(C)c(-c3ccccc3)c(=O)[nH]2)cc1OC	HCMV inh -65 (no result: VACV mCherry inh, VACV Venus inh)
